The nature of experiment [1]: growth inhibition of DIPG glioma cells, dose response, cell-based, SU-DIPG-XIII, MIPE4.0, CellTiter-Glo, qHTS (AID 1347061; cut-off not given, nearly all actives have AC50 up to about 37 µM;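 also: cells exposed to compound for 48 hours before readout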). The settings on record: SU-DIPG-XIII viability, CellTiter-Glo ATP luminescence.
Experiment [2] can be described thus: growth inhibition of DIPG glioma cells, dose response, cell-based, JHH-DIPG-1, MIPE4.0, CellTiter-Glo, qHTS (AID 1347062; cut-off not given, nearly all actives have AC50 up to about 27 µM;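 as to AC50: cells exposed to compound for two days before readout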). The conditions noted are these: JHH-DIPG-1 viability, CellTiter-Glo ATP luminescence. In general terms: Cellular ATP, detected with luciferase, serves as a proxy for viable cell number.
Experiment [3] in a line: growth inhibition of DIPG glioma cells, dose response, cell-based, SU-DIPG-IV, MIPE4.0, CellTiter-Glo, qHTS (AID 1347063; cut-off not given, nearly all actives have AC50 up to about 30 µM;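 also: compound exposure lasted 48 hours before the viability readout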). The settings on record: SU-DIPG-IV viability, CellTiter-Glo ATP luminescence.
The nature of experiment [4]: growth inhibition of DIPG glioma cells, dose response, cell-based, SU-DIPG-XIII, MIPE5.0, CellTiter-Glo, qHTS (AID 1347064; cut-off not given, nearly all actives have AC50 up to about 23 µM;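 as to AC50: cells exposed to compound for 48 hours before the viability read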). The settings on record: SU-DIPG-XIII viability, CellTiter-Glo ATP luminescence.
Experiment [5] is described as follows: viability loss in pontine glioma line – cell-based, SU-DIPG-XXV, MIPE5.0, CellTiter-Glo, qHTS, dose response (AID 1347065; cut-off not given, nearly all actives have AC50 up to about 26 µM;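 also: cells exposed to compound for 48 hours before ATP readout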). The conditions noted are these: CellTiter-Glo ATP luminescence.
A short description of experiment [6]: SU-DIPG-VI glioma cell viability, MIPE4.0 library, CellTiter-Glo luminescence, qHTS (AID 1347066; cut-off not given, nearly all actives have AC50 up to about 30 µM;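 also: cells exposed to compound for 48 hours before readout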). The conditions noted are these: CellTiter-Glo ATP luminescence.
The nature of experiment [7]: JHH-DIPG-1 glioma cell viability, MIPE5.0 library, CellTiter-Glo luminescence, qHTS (AID 1347067; cut-off not given, nearly all actives have AC50 up to about 26 µM;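 also: cells exposed to compound for 48 hours before readout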). The conditions noted are these: JHH-DIPG-1 glioma viability, CellTiter-Glo ATP luminescence.
Experiment [8] is described as follows: SU-DIPG-XXV glioma cell viability, MIPE5.0 library, qHTS (AID 1347068; cut-off not given, nearly all actives have IC50 up to about 30 µM;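 as to IC50: cells exposed to compound for 48 hours before viability readout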). Background: Quantitative high-throughput screening tests each substance at several concentrations.
A short description of experiment [9]: sensitizers of A549 cells to miR-34 induction, primary screen, imaging, A549 dox-inducible miR-34, nuclei and caspase counts (AID 1347080;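 active = compounds whose cell count with miR-34 switched on is under 0.7 times the count with it off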). The conditions noted are these: A549 miR-34 inducible, Hoechst nuclei count, 48 h.
A short description of experiment [10]: modifiers of HSF1 nuclear foci, imaging, Selleck Cancer Library (AID 1347162; in the data active = plate-normalised HSF1 focus index below about 0.46). The conditions noted are these: human cells, at 10 µM; SSMD: measured here: HSF1 foci SSMD mean; cell count: measured here: cell number; plate-normalised HSF1 focus index: stronger effect = lower value.
A short description of experiment [11]: survival rescue of mitochondrial mutant cells in low glucose, primary screen, MELAS cybrids, Rieske KO mouse fibroblasts, CellTiter-Glo (AID 1508586;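 active = mean z-score across replicates of 1.96 or higher in either the MELAS or the Rieske mutant cell line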;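 also: z relative to plate mean and SD of compound and empty wells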).
Experiment [12] in a line: ovarian cancer cell viability with rucaparib, profiling panel, oncology-focused library, rucaparib conditional (AID 1508598). The conditions noted are these: patient-derived ovarian cancer cells, CellTiter-Glo viability, 144 h, stronger effect = lower value.
A short description of experiment [13]: kinase inhibitors against Plasmodium liver-stage infection, cell-based, known kinase inhibitor set, luminescence, hepatoma host viability (AID 624392; call rule not given here;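 also: infected cells incubated roughly two days before readout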). The conditions noted are these: Plasmodium liver stage in hepatoma cells, luciferase luminescence, concentration not given here; liver cell % of control: measured here: host liver cell viability; parasite % of control: stronger effect = lower value.

Several values for one entry are separate records, joined by “and”; a condition that tells them apart may be missing. Equal entries are not always repeated. Records with an inconclusive call do not appear. Activity calls are given as the source filed them.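 The calls were made as follows, unless noted: active = normalized viability below 100% at a tested concentration; inactive = the rest.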

A word on the AC50: it is the midpoint of the concentration-response curve, whichever way the signal moves. The IC50 is the point on the concentration scale where inhibition reaches its midpoint. What is called viability is a read-out of living cells in per cent, often relative to untreated cells. Regarding `CC(C)n1nc(-c2ccc3oc(N)nc3c2)c2c(N)ncnc21`, the AC50 in experiment [1] is 9.35 µM (active); in experiment [2] it was 8.33 µM (active); in [3], 3.72 µM (active); in experiment [4], 1.18 µM (active); in [5], 66.1 nM (active); in [6], 18.7 µM (active). Besides, the AC50 in experiment [7] is 1.18 µM (active). Further, the 50% inhibitory concentration (IC50) in experiment [8] was 4.17 µM (active). Besides, the fold change in experiment [9] (stronger effect = lower value, cell number ratio, induced over uninduced) is 0.877 (inactive); in [9] (measured here: relative caspase fold change +Dox/-Dox) it was 0.45. For the same compound, the cell count in experiment [9] (measured here: total cells with miR-34 induction, stronger effect = lower value) is 2980; in experiment [9] (measured here: total cells without miR-34 induction), 3400; in experiment [10], 6620. The compound further came in with an SSMD in experiment [10] of 0.57. Also, in experiment [10], the plate-normalised HSF1 focus index is 1.03 (inactive). The z-score in [11] (MELAS cybrid survival, CellTiter-Glo 48 h, stronger effect = higher value) is 2.73 (active); in experiment [11] (Rieske KO mouse fibroblast survival, CellTiter-Glo 72 h), -2.58. Further, the viability is 109% (inactive) in [12] (at 0.000305 µM, OCI-C5x cells, with rucaparib 10 µM, 100% = cells with rucaparib alone); 109% (inactive) in experiment [12] (at 0.000305 µM, OCI-C5x cells, without rucaparib); 96.2% (active) in experiment [12] (at 0.000305 µM, OCI-P5x cells, with rucaparib 20 µM, 100% = cells with rucaparib alone); 92.8% (active) in experiment [12] (at 0.000305 µM, OCI-P5x cells, without rucaparib); 113% (inactive) in experiment [12] (at 0.00122 µM, OCI-C5x cells, with rucaparib 10 µM, 100% = cells with rucaparib alone); 121% (inactive) in experiment [12] (at 0.00122 µM, OCI-C5x cells, without rucaparib). Also, the viability in experiment [12] (at 0.00122 µM, OCI-P5x cells, with rucaparib 20 µM, 100% = cells with rucaparib alone) was 92.7% (active); in [12] (at 0.00122 µM, OCI-P5x cells, without rucaparib) it was 90.7% (active); in experiment [12] (at 0.00488 µM, OCI-C5x cells, with rucaparib 10 µM, 100% = cells with rucaparib alone) it was 100% (inactive); in experiment [12] (at 0.00488 µM, OCI-C5x cells, without rucaparib) it was 123% (inactive); in experiment [12] (at 0.00488 µM, OCI-P5x cells, with rucaparib 20 µM, 100% = cells with rucaparib alone), 80.8% (active); in experiment [12] (at 0.00488 µM, OCI-P5x cells, without rucaparib), 79.2% (active). For the same compound, the viability was 87.5% (active) in [12] (at 0.0195 µM, OCI-C5x cells, with rucaparib 10 µM, 100% = cells with rucaparib alone); 88.1% (active) in experiment [12] (at 0.0195 µM, OCI-C5x cells, without rucaparib); 56.8% (active) in experiment [12] (at 0.0195 µM, OCI-P5x cells, with rucaparib 20 µM, 100% = cells with rucaparib alone); 52.8% (active) in experiment [12] (at 0.0195 µM, OCI-P5x cells, without rucaparib); 70.4% (active) in [12] (at 0.0781 µM, OCI-C5x cells, with rucaparib 10 µM, 100% = cells with rucaparib alone); 62.2% (active) in experiment [12] (at 0.0781 µM, OCI-C5x cells, without rucaparib). Besides, the viability in experiment [12] (at 0.0781 µM, OCI-P5x cells, with rucaparib 20 µM, 100% = cells with rucaparib alone) was 43.5% (active); in experiment [12] (at 0.0781 µM, OCI-P5x cells, without rucaparib), 37.2% (active); in experiment [12] (at 0.313 µM, OCI-C5x cells, with rucaparib 10 µM, 100% = cells with rucaparib alone), 61.9% (active); in experiment [12] (at 0.313 µM, OCI-C5x cells, without rucaparib), 55.6% (active); in [12] (at 0.313 µM, OCI-P5x cells, with rucaparib 20 µM, 100% = cells with rucaparib alone) it was 36.9% (active); in experiment [12] (at 0.313 µM, OCI-P5x cells, without rucaparib), 26.5% (active). In addition, the viability in [12] (at 1.25 µM, OCI-C5x cells, with rucaparib 10 µM, 100% = cells with rucaparib alone) is 51.8% (active); in experiment [12] (at 1.25 µM, OCI-C5x cells, without rucaparib), 47.4% (active); in experiment [12] (at 1.25 µM, OCI-P5x cells, with rucaparib 20 µM, 100% = cells with rucaparib alone), 29% (active); in experiment [12] (at 1.25 µM, OCI-P5x cells, without rucaparib), 22.9% (active); in [12] (at 5 µM, OCI-C5x cells, with rucaparib 10 µM, 100% = cells with rucaparib alone) it was 39% (active); in experiment [12] (at 5 µM, OCI-C5x cells, without rucaparib) it was 31.9% (active). The viability was 19.5% (active) in experiment [12] (at 5 µM, OCI-P5x cells, with rucaparib 20 µM, 100% = cells with rucaparib alone) and 15.8% (active) in [12] (at 5 µM, OCI-P5x cells, without rucaparib).
Take `CN(C)C1CCN(C(=O)c2ccc(NC(=O)Nc3nc(N4CCOCC4)nc(N4CCOCC4)n3)cc2)CC1`: the AC50 in experiment [1] was 0.833 µM (active); in experiment [2], 0.166 µM (active); in experiment [3] it was 0.0469 µM (active); in experiment [4], 0.525 µM (active); in experiment [5], 295 nM (active); in experiment [6] it was 0.264 µM (active). Also, in [7], the concentration at half-maximal activity (AC50) is 0.525 µM (active). Further, the IC50 in experiment [8] was 0.934 µM (active).
Take `CCNc1cc(NC2CCC(O)CC2)nc(Nc2ccc3c(ccn3Cc3ccccc3)c2)n1` (centres undefined): in experiment [13], the liver cell % of control amounted to 83.4%. In experiment [13], the parasite % of control was 33.8% (inactive). Moreover, the outcome in experiment [1] was inactive. The AC50 is 26.4 µM (active) in experiment [2]; 18.7 µM (active) in [3]; 23.5 µM (active) in [4]; 16600 nM (active) in [5]; 23.5 µM (active) in experiment [7].
As for `O=C(CO)N1CCC(c2[nH]nc(-c3ccc(Cl)cc3)c2-c2ccncn2)CC1`, the liver cell % of control in experiment [13] is 88.6% and 86.6% and 97.2%. Further, the parasite % of control in [13] was 11.9% (inactive) and 26% (inactive) and 30.9% (inactive). The compound was called inactive in experiment [1], in experiment [2], in [3], in experiment [4], in experiment [5] and in [6]. Also, the compound was classed as inactive in experiment [8].

Values taken from PubChem BioAssay.
